Source: PubChem BioAssay (NCI)
This is part of a sample that, as a whole, favours compounds with a hit. Of some 83,000 tested, about 20% had one in any assay.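 Negative percent growth values reflect cell death: -40 means 40% of the cells present at the start died, and -100 means all died.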 Values without a mark were called inactive. Calls of active or inactive are those of the source. The calls were made as follows: active = growth percent below 10; inactive = the rest.

Assays:
Assay in all cases: NCI-60 one-dose screen, 48 h (100 = growth as untreated, 0 = no growth, -100 = all killed)
[1] = system: NCI-H322M lung; settings: 10 µM unless noted
[2] = system: HOP-62 NSCLC; settings: 10 µM unless noted
[3] = system: NCI-H460 lung; settings: 10 µM unless noted
[4] = system: HOP-92 NSCLC; settings: 10 µM unless noted
[5] = system: NCI-H522 lung; settings: 10 µM
[6] = system: A549/ATCC NSCLC; settings: 10 µM unless noted
[7] = system: 786-0 renal; settings: 10 µM unless noted
[8] = system: DU-145 prostate; settings: 10 µM unless noted
[9] = system: K-562 leukemia; settings: 10 µM unless noted
[10] = system: MALME-3M melanoma; settings: 10 µM unless noted
[11] = system: MDA-MB-231 breast; settings: 10 µM unless noted
[12] = system: RXF 393 renal; settings: 10 µM unless noted
[13] = system: SF-268 CNS; settings: 10 µM unless noted
[14] = system: SF-295 CNS; settings: 10 µM unless noted
[15] = system: SF-539 CNS; settings: 10 µM unless noted
[16] = system: UACC-257 melanoma; settings: 10 µM unless noted
[17] = system: M14 melanoma; settings: 10 µM unless noted
[18] = system: COLO 205 colon; settings: 10 µM unless noted

Structure (SMILES) | growth [1] | growth [2] | growth [3] | growth [4] | growth [5] | growth [6] | growth [7] | growth [8] | growth [9] | growth [10] | growth [11] | growth [12] | growth [13] | growth [14] | growth [15] | growth [16] | growth [17] | growth [18]
Cc1ccc(S(=O)(=O)N2CCc3ccc(O)c4c3C2Cc2cc(Cl)ccc2-4)cc1 (stereo not drawn) | 78.3% | 69.2% | 33.6% | 62.8% | 18.4% | 53.9% | 88.2% | 85.5% | 24.7% | 57% | 82.4% | 71% | 61.9% | 84.7% | 58.2% | 63.4% | 68.7% | 
CCOC(=O)c1cc2c(n(C)c1=O)-c1cnn(-c3ccc(OC)cc3)c1CC2 |  | 108% | 108% | 104% | 83.3% |  | 101% | 117% | 104% | 95.1% | 97.9% | 102% | 99.8% | 91.7% | 90.1% | 93.6% | 106% | 109%
COc1ccc(-n2ncc3c4nc(OC)c(S(=O)(=O)c5ccccc5)cc4ccc32)cc1 |  | 47.5% | 78.9% | 26.7% | 61.3% | 71.3% | 47.2% | 73% | 119% | 56.9% | 75.6% | 35.1% | 50.9% | 84% | 30.7% | 76.9% | 85% | 96.6%
CC(=O)OCC1O[C@@H]([S-])C(OC(C)=O)[C@H](OC(C)=O)[C@@H]1OC(C)=O.[Au+].c1ccc(CN2[CH-]N(Cc3ccccc3)C(c3ccccc3)=C2c2ccccc2)cc1 |  |  |  |  |  |  |  |  |  |  |  |  |  | 31.1% |  |  |  | 
Cc1nn(-c2ccccc2)c2nc3nc4c(c(N)c3c(-c3ccc(Cl)cc3)c12)CCCC4 |  | 106% | 97.4% | 84.4% | 90.6% | 94.4% | 86.9% | 109% | 53.4% | 108% | 91.5% | 90.9% | 105% | 96% | 96.9% | 91.9% | 106% | 94.4%
Cn1c2ccccc2c2nn(C(=O)c3ccccc3)c(=O)nc21 | 99.6% | 115% | 105% |  | 99% | 116% | 107% | 118% | 112% |  | 120% | 101% | 111% | 98.2% | 106% | 118% | 104% | 118%
N#C[S-].[Au+].c1ccc(CN2[CH-]N(Cc3ccccc3)C(c3ccccc3)=C2c2ccccc2)cc1 |  |  |  |  |  |  |  |  |  |  |  |  |  | -14.8% (active) |  |  |  | 
CCCCCCCCCCCCCCNc1nc(CO)ncc1-c1ccc(C(F)(F)F)cc1 |  | 92.9% | 105% | 89.6% | 90.6% | 98.9% | 97.3% | 103% | 99.6% | 91.8% | 118% | 99.8% | 91.8% | 97% | 95.6% | 94.7% | 99.8% | 108%
Cn1c2c(cc(S(=O)(=O)c3ccccc3)c1=O)CCc1c-2cnn1-c1cccc(Cl)c1 |  | 94.7% | 101% | 44.8% | -81.2% (active) | 85.6% | 92.1% | 135% | 73.3% | 87.4% | 98.3% | 93.4% | 106% | 80.3% | 83.1% | 79.7% | 98% | 97.9%
COc1ccc(-c2[nH]ncc2Nc2cc(OC)c(OC)c(OC)c2)cc1 | 48.7% | 51.7% | 14.1% | 65.8% | 12.7% |  | 44.1% | 46.5% | 57.2% | 44.1% | 53.3% | 20.5% | 53.1% | 13% | 1.83% (active) | 66.5% | 31.1% | -11.9% (active)
Cc1ccc(C(=O)O[C@H](C(=O)O)[C@H](OC(=O)c2ccc(C)cc2)C(=O)O)cc1 |  |  |  |  |  |  |  |  |  |  | 113% |  |  |  |  |  |  | 
CC(=O)OCC1OC([S-])C(OC(C)=O)C(OC(C)=O)C1OC(C)=O.[Au+].c1ccc(CN2[CH-]N(Cc3ccccc3)C(c3ccccc3)=C2c2ccccc2)cc1 |  |  |  |  |  |  |  |  |  |  |  |  |  | -11.3% [4.75 µM] (active) |  |  |  | 
